# Experimental data from ChEMBL document CHEMBL3988442, “University of Dundee, Small-Polar-MMV Screening Library” (2021).
# Out of some 66,000 compounds screened, about 960 (1.5%) showed an effect of 50% or more. The sample as a whole holds a higher share of strong results than the screen did.
# System: Trypanosoma brucei
# Experiment: Trypanosoma brucei 72 hour study
# Format: functional, organism-based
# Parameters: scale not given: in the data most compounds retested in dose-response had high values
smiles,measurement,setting,value
CN(C)C(=O)CO[C@H]1CN(Cc2nccs2)[C@@H]2COC[C@H]12.O=C(O)C(F)(F)F,Percent Effect,"30.3 µM, […]",-75.65%
Cc1cc2nc(C(C)C)cc(N(C)CC3CCCN(CCO)C3)n2n1 (stereo not drawn),Percent Effect,"30.3 µM, […]",9.548%
Cc1nc(CN2CCCC(CCc3c(F)cccc3F)C2)c[nH]1 (stereo not drawn),Percent Effect,"30 µM, 30.03 µM",77.03%
Cc1nc(CN2CCCC(CCc3ccccc3C)C2)c[nH]1 (stereo not drawn),Percent Effect,"30.3 µM, […]",-10.1%
Cc1nc(CN2CCCC(CCc3ccccc3F)C2)c[nH]1 (stereo not drawn),Percent Effect,"30.3 µM, […]",-5.303%
Cn1cc(CN2CCCC(CCc3ccc(F)c(F)c3)C2)cn1 (stereo not drawn),Percent Effect,"30 µM, 30.03 µM",-1.052%
Cc1nc(CN2CCCC(CCc3ccc(F)cc3F)C2)c[nH]1 (stereo not drawn),Percent Effect,"30 µM, 30.03 µM",47.76%
Cc1nc(CN2CCCC(CCc3ccc(F)c(F)c3)C2)c[nH]1 (stereo not drawn),Percent Effect,"30.3 µM, […]",50.38%
CN(C)[C@@H]1CCN(S(=O)(=O)C2CC2)[C@H]1Cc1ccccc1.O=C(O)C(F)(F)F,Percent Effect,"30.3 µM, […]",-33.03%
O=C1CCNc2ncc(-c3ccccc3Cl)cc2CN1C1CC1,Percent Effect,"30.3 µM, […]",10.61%
Cl.O=C(NCc1ccc(Cl)cc1)C1=NOC2(CCNC2)C1 (stereo not drawn),Percent Effect,"30 µM, 30.03 µM",4.958%
Cc1ccc(NC(=O)Nc2c[nH]c(=O)[nH]c2=O)c(C)c1,Percent Effect,"30 µM, 30.03 µM",-29.58%
Cc1cc(CN2CCC3(CC2)COC(COCC2CC2)C3)no1.O=C(O)C(F)(F)F (stereo not drawn),Percent Effect,"30.3 µM, […]",4.372%
Cc1cncc(CN2C[C@@H](O)[C@H](Oc3ccccc3)C2)c1,Percent Effect,"30.3 µM, […]",6.651%
c1ccc(-c2cc(CN3C[C@@H]4CC[C@H](C3)N(CC3CC3)C4)on2)cc1,Percent Effect,"30 µM, 30.03 µM",-36.61%
c1ccc(-c2nnc(CN3C[C@@H]4CC[C@H](C3)N(CC3CCC3)C4)o2)cc1,Percent Effect,"30 µM, 30.03 µM",-46.57%
c1ccc(-c2cc(CN3C[C@@H]4CC[C@H](C3)N(CC3CCC3)C4)on2)cc1,Percent Effect,"30 µM, 30.03 µM",58.21%
O=C(O)C(F)(F)F.O=C(O)C(F)(F)F.O=C(c1n[nH]c2c1CN(C1CCOCC1)CC2)N1CCCC1,Percent Effect,"30.3 µM, […]",-4.414%
CCOc1ccc(N(C)Cc2nnc(C)o2)cc1,Percent Effect,"30.3 µM, […]",-136.8%
CCOc1ccc(N(C)Cc2nc(C)c(C)o2)cc1,Percent Effect,"30.3 µM, […]",96.05%
CCOc1ccc(N(C)Cc2nnc(C3CC3)o2)cc1,Percent Effect,"30.3 µM, […]",-683%
CCn1ncc2c1C(COC)N(C(=O)CCc1ccccc1)CC2.O=C(O)C(F)(F)F (stereo not drawn),Percent Effect,"30.3 µM, […]",-62.76%
COC[C@@]12CC[C@@H](N3CCOCC3)C[C@H]1CCN(c1ncccc1C)C2,Percent Effect,"30.3 µM, […]",-4.564%
COC[C@@]12CC[C@@H](N3CCOCC3)C[C@H]1CCN(c1ncccc1Cl)C2,Percent Effect,"30 µM, 30.03 µM",81.93%
COC[C@@]12CC[C@@H](N3CCOCC3)C[C@H]1CCN(c1ncccc1F)C2,Percent Effect,"30.3 µM, […]",8.261%
Cl.Cl.O=C(CN1CCN(CC(O)C2CC2)CC1)NCc1ccccc1 (stereo not drawn),Percent Effect,"30.3 µM, […]",-20.63%
Cn1ccc(CN2CCCC23CCN(Cc2cccc(F)c2)CC3)n1.O=C(O)C(F)(F)F.O=C(O)C(F)(F)F,Percent Effect,"30.3 µM, […]",-80.78%
CCc1cc(C(F)(F)F)c2c(C3CCN(C(=O)COC)CC3)noc2n1,Percent Effect,"30.3 µM, […]",11.66%
O=C(N[C@@H]1CN(CCc2ccc(F)cc2)C[C@H]1O)c1cscn1,Percent Effect,"30.3 µM, […]",8.587%
O=C(O)C(F)(F)F.O=C(O)C(F)(F)F.O=C(c1cccnc1)N1CCn2cc(CN3CCCC3)nc2C1,Percent Effect,"30.3 µM, […]",-57.28%
N#CC1(C(=O)NCCCNc2ccc(C(F)(F)F)cn2)CCCC1,Percent Effect,"30 µM, 30.03 µM",104.7%
N#Cc1ccc(C(=O)NCCCNc2ccc(C(F)(F)F)cn2)cc1,Percent Effect,"30 µM, 30.03 µM",0.4176%
O=C(NCCCNc1ccc(C(F)(F)F)cn1)c1ccccc1,Percent Effect,10 µM,-30.72%
CCCN1C(=O)[C@H]2CC[C@@H]1CN(S(=O)(=O)c1cccc(Cl)c1)C2,Percent Effect,"30.3 µM, […]",-12.81%
Cc1cccc(CN2CCc3onc(CO)c3C2)n1.O=C(O)C(F)(F)F,Percent Effect,"30.3 µM, […]",-52.13%
O=C(O)C(F)(F)F.O=C(O)C(F)(F)F.c1cncc(OCc2noc3c2CN(Cc2ccsc2)CC3)c1,Percent Effect,"30 µM, 30.03 µM",-15.24%
O=C(Nc1cccc(Cl)c1)c1nn(C2CCS(=O)(=O)C2)c2c1CCCC2 (stereo not drawn),Percent Effect,"30 µM, 30.03 µM",73.39%
O=C(Nc1ccc(Cl)cc1)c1nn(C2CCS(=O)(=O)C2)c2c1CCCC2 (stereo not drawn),Percent Effect,"30 µM, 30.03 µM",-43.99%
O=C(Nc1ccccc1)c1nn(C2CCS(=O)(=O)C2)c2c1CCCC2 (stereo not drawn),Percent Effect,"30 µM, 30.03 µM",23.09%
CSCC(C)NCc1ccc2[nH]c(C)c(C)c2c1 (stereo not drawn),Percent Effect,"30 µM, 30.03 µM",-11.75%
Cc1[nH]c2ccc(CNc3cc(C#N)ccn3)cc2c1C,Percent Effect,"30 µM, 30.03 µM",39.43%
Cc1[nH]c2ccc(CNc3cc(C(=O)NC(C)C)ccn3)cc2c1C,Percent Effect,"30 µM, 30.03 µM",50.33%
Cc1[nH]c2ccc(CNc3cc(C(N)=O)ccn3)cc2c1C,Percent Effect,"30 µM, 30.03 µM",60.58%
COCC(C)NCc1ccc2[nH]c(C)c(C)c2c1 (stereo not drawn),Percent Effect,"30 µM, 30.03 µM",2.897%
COC(=O)C(C)NCc1ccc2[nH]c(C)c(C)c2c1 (stereo not drawn),Percent Effect,"30 µM, 30.03 µM",-35.15%
NC[C@H]1CC[C@H](C(NC(=O)CC2CCCCC2)c2ccccn2)CC1 (stereo partly drawn),Percent Effect,"30.3 µM, […]",-8.457%
COc1cnc(C2(O)CCN(C(=O)c3ccccn3)CC2)c(OC)n1,Percent Effect,"30.3 µM, […]",-9.61%
COc1c(CNCCNC(=O)c2cccc(C)c2)c(C)nn1C.Cl,Percent Effect,"30.3 µM, […]",0.1013%
O=C(NCC1CC1)[C@H]1C[C@@H]2CN(C(=O)NCc3ccccc3)C[C@H]1O2,Percent Effect,"30 µM, 30.03 µM",46.62%
COc1cccc(-c2n[nH]cc2CNC2CCN(C(C)C)CC2)c1.Cl,Percent Effect,"30 µM, 30.03 µM",-15.13%
COc1c(CNC2CCOc3ccccc32)c(C(C)C)nn1C (stereo not drawn),Percent Effect,"30 µM, 30.03 µM",25.19%
CC(C)c1nn(C)c(N(C)C)c1CNC1CCOc2ccccc21 (stereo not drawn),Percent Effect,"30 µM, 30.03 µM",-51.78%
CC(C)c1nn(C)c(Cl)c1CNC1CCOc2ccccc21.Cl (stereo not drawn),Percent Effect,"30 µM, 30.03 µM",55.88%
CN1CC(=O)N(c2cccc(F)c2)CC12CCN(CC1CCOCC1)C2.O=C(O)C(F)(F)F.O=C(O)C(F)(F)F (stereo not drawn),Percent Effect,"30 µM, 30.03 µM",9.991%
COc1ccc(C2=Nn3c(CN)nnc3-c3ccccc3C2)cc1,Percent Effect,"30 µM, 30.03 µM",2.28%
COc1ncccc1C(=O)N1CCCC(n2ccnc2C)C1 (stereo not drawn),Percent Effect,"30.3 µM, […]",-7.34%
O=C(NC1CCN(Cc2cccc3c2OCCO3)CC1)c1cccs1,Percent Effect,10 µM,10.83%
same,Percent Effect,"30.3 µM, […]",7.019%
Cc1ccc(C(=O)NC2CCN(Cc3cccc4c3OCCO4)CC2)s1,Percent Effect,10 µM,-2.683%
same,Percent Effect,"30.3 µM, […]",68.24%
Cc1ccoc1C(=O)NC1CCN(Cc2ccccc2C#N)CC1,Percent Effect,10 µM,15.78%
same,Percent Effect,"30.3 µM, […]",-0.9403%
CC(C)C(=O)NC1CCN(Cc2cccc3c2OCCO3)CC1,Percent Effect,"30 µM, 30.03 µM",-15.03%
Cc1ccoc1C(=O)NC1CCN(Cc2cccc3ccccc23)CC1,Percent Effect,10 µM,-9.27%
same,Percent Effect,"30.3 µM, […]",57.41%
Cc1ccoc1C(=O)NC1CCN(Cc2ccccc2F)CC1,Percent Effect,10 µM,-23.23%
same,Percent Effect,"30.3 µM, […]",4.829%
O=C(O)C(F)(F)F.O=C(c1ccc(F)cc1)N1CCC2(CCN(Cc3ccccn3)C2=O)C1 (stereo not drawn),Percent Effect,"30 µM, 30.03 µM",-50.24%
Cc1csc2ncc(-c3ccnc(N4CCC[C@H](C(N)=O)C4)n3)c(=O)n12,Percent Effect,"30.3 µM, […]",-8.345%
CCN(CC)Cc1cn2c(n1)CN(C1CCOC1)CC2.O=C(O)C(F)(F)F.O=C(O)C(F)(F)F (stereo not drawn),Percent Effect,"30.3 µM, […]",-56.79%
Cc1ccccc1C(N)c1ccncc1.Cl (stereo not drawn),Percent Effect,"30.3 µM, […]",-1.36%
CCOc1c(F)cccc1C(=O)N(CC)C(C)c1ccncc1 (stereo not drawn),Percent Effect,"30.3 µM, […]",3.975%
CCOc1c(F)cccc1C(=O)N(CC)C(C)c1cccnc1 (stereo not drawn),Percent Effect,"30.3 µM, […]",6.068%
CCOc1c(F)cccc1C(=O)N(c1cccnc1)C(C)C,Percent Effect,"30.3 µM, […]",99.6%
Cc1cc(C(=O)N2CCC3(CC2)C(=O)N(C)CCN3CC(C)C)c(C)o1.O=C(O)C(F)(F)F,Percent Effect,"30.3 µM, […]",2.031%
CCOC(=O)[C@]12CCCN(Cc3cccs3)C[C@H]1CN(C(C)C)C2.O=C(O)C(F)(F)F.O=C(O)C(F)(F)F,Percent Effect,"30.3 µM, […]",-11.59%
Cc1cc(=O)n2nc(Oc3cccc(C(N)=O)c3)sc2n1,Percent Effect,"30 µM, 30.03 µM",-16.62%
Cc1cc(=O)n2nc(Oc3cc(Cl)cc(Cl)c3)sc2n1,Percent Effect,"30 µM, 30.03 µM",-23.2%
Cc1cc(=O)n2nc(Oc3ccc(C#N)cc3Cl)sc2n1,Percent Effect,"30 µM, 30.03 µM",98.96%
Cc1cc(=O)n2nc(Oc3ccc(F)c(F)c3)sc2n1,Percent Effect,"30 µM, 30.03 µM",-14.16%
Cc1cc(=O)n2nc(Oc3ccc(Cl)c(C)c3)sc2n1,Percent Effect,"30 µM, 30.03 µM",-32.75%
Cc1cc(=O)n2nc(Oc3cccc(I)c3)sc2n1,Percent Effect,"30 µM, 30.03 µM",99.1%
CN1CCCCCC1C(=O)N1CCN(c2ccccc2C#N)CC1 (stereo not drawn),Percent Effect,"30 µM, 30.03 µM",14.65%
COc1ncccc1CNC(=O)NCc1ccco1,Percent Effect,10 µM,-3.742%
same,Percent Effect,"30.3 µM, […]",11.99%
Cc1ccc(CN2CC[C@H]3[C@H](CC(Cn4cccn4)N3C)C2)s1.O=C(O)C(F)(F)F.O=C(O)C(F)(F)F.O=C(O)C(F)(F)F (stereo partly drawn),Percent Effect,"30.3 µM, […]",2.612%
O=C(CC1CC1)N1CC[C@@H]2[C@H](CC1)N(Cc1cccnc1)CCS2(=O)=O.O=C(O)C(F)(F)F.O=C(O)C(F)(F)F,Percent Effect,"30.3 µM, […]",-63.96%
Cc1cccc(OC2CCN(c3ncc(C#N)cc3Cl)CC2)n1,Percent Effect,"30.3 µM, […]",2.665%
Cc1cccc(OC2CCN(c3ccc(C#N)cn3)CC2)n1,Percent Effect,"30.3 µM, […]",86.54%
Cc1cccc(OC2CCN(c3nccnc3C#N)CC2)n1,Percent Effect,"30.3 µM, […]",-52.89%
CCn1cc(NS(=O)(=O)c2ccc(Br)s2)c(C(N)=O)n1,Percent Effect,"30 µM, 30.03 µM",-24.98%
O=C(Nc1cnccn1)[C@H]1CC[C@@H]2[C@@H](CCN2Cc2ccoc2)O1.O=C(O)C(F)(F)F,Percent Effect,"30.3 µM, […]",-117.8%
COc1cc(F)ccc1N(C)Cc1cccnc1,Percent Effect,"30 µM, 30.03 µM",-106.7%
COc1cc(F)ccc1N(C)Cc1ccncc1,Percent Effect,"30 µM, 30.03 µM",-66.27%
COc1cc(F)ccc1N(C)Cc1ccccn1,Percent Effect,"30 µM, 30.03 µM",73.53%
Cc1c(-c2cccs2)nn2c(O)c3c(nc12)CN(C(=O)C1CC1)C3,Percent Effect,"30.3 µM, […]",9.41%
Cc1ccc(N2CCN(C(=O)CCc3n[nH]c(C)c3C)CC2=O)cc1,Percent Effect,"30 µM, 30.03 µM",-42.04%
CC(=O)c1cc(CN2C[C@H]3CC[C@@H]2CN(S(=O)(=O)N(C)C)C3)cs1,Percent Effect,"30 µM, 30.03 µM",79.15%
CC(=O)c1cc(CN2C[C@H]3CC[C@@H]2CN(S(C)(=O)=O)C3)cs1,Percent Effect,"30 µM, 30.03 µM",91.04%
CN(C)S(=O)(=O)N1C[C@@H]2CC[C@H](C1)N(Cc1ccc3nsnc3c1)C2,Percent Effect,"30 µM, 30.03 µM",2.112%
CN(C)S(=O)(=O)N1C[C@@H]2CC[C@H](C1)N(Cc1ccc(F)c(F)c1)C2,Percent Effect,"30 µM, 30.03 µM",-42.84%
CS(=O)(=O)N1C[C@@H]2CC[C@H](C1)N(Cc1ccsc1)C2,Percent Effect,"30 µM, 30.03 µM",-69.04%
CS(=O)(=O)N1C[C@@H]2CC[C@H](C1)N(Cc1ccc3nsnc3c1)C2,Percent Effect,"30 µM, 30.03 µM",-23.46%
